Several values for one entry are separate records, joined by “and”; a condition that tells them apart may be missing. Equal values may be shown once. Inconclusive results are not listed. Activity calls are given as the source filed them. The calls were made as follows, unless noted: active = hit-call score of the fitted dose curve at least 0.9, where 1 is the maximum; inconclusive = response in the unintended direction; inactive = score below 0.9.

Read-out in test [1]: glucuronosyltransferase (UGT1A1), UGT1A1 (gene 54658)
The experiment in a line: CLD_UGT1A1_6hr: CellzDirect (CLD) Gene Expression Assay for glucuronosyltransferase (UGT1A1) at 6 hours (AID 2283672). Put shortly:
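Primary human hepatocytes from two donor preparations, dosed with fresh solutions in 0.2% DMSO, harvested at 6 h. UGT1A1 mRNA measured by qNPA chemiluminescence; induction fitted upward versus DMSO.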

Read-out in test [2]: Cytochrome P450 2B6 (Homo sapiens) (UniProt P20813)
Nature of the test: CLD_CYP2B6_6hr: CellzDirect (CLD) Gene Expression Assay for xenobiotic metabolism (CYP2B6) at 6 hours (AID 2283677).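 Also: actives raise CYP2B6 transcript above DMSO baseline so AC50 marks an inducer.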 Put shortly: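 Primary human hepatocytes dosed with chemicals at multiple concentrations, vehicle 0.2% DMSO; CYP2B6 mRNA induction measured 6 h after dosing by quantitative nuclease protection assay with chemiluminescence, gain of signal fitted relative to DMSO.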

A short description of test [3]: CCTE_Padilla_ZF_144hpf_TERATOSCORE: (Legacy) CCTE's 144 Hour Post-fertilization zebrafish Assay Teratoscore, Padilla Lab (AID 2283679; active = hit-call score of the fitted dose curve at least 0.9, where 1 is the maximum; inactive = score below 0.9;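 as to AC50: zebrafish embryos with chorions exposed by immersion from 6-8 hpf to 5 dpf with daily renewal; teratogenicity score from eye scoring of death hatching and malformations at 144 hpf; higher score means more developmental defects relative to DMSO baseline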). Put shortly:
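Larvae scored by eye at 144 hpf for death, hatching and malformations after a day in clean Hanks'. Before that, daily-renewed exposure at 80 uM (0.4% DMSO, 26C) from roughly 6-8 hpf through 5 dpf, 4 embryos per chemical.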

Read-out in test [4]: Cytochrome P450 3A4 (Homo sapiens) (UniProt P08684)
Nature of the test: CLD_CYP3A4_6hr: CellzDirect (CLD) Gene Expression Assay for xenobiotic metabolism (CYP3A4) at 6 hours (AID 2283680). The essentials: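 Primary human hepatocytes (two donor preparations) dosed; CYP3A4 mRNA harvested at 6 h and quantified by qNPA chemiluminescence. Gain of signal fitted against 0.2% DMSO vehicle; cytotoxicity flagged by phase-contrast morphology.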

Read-out in test [5]: Glyceraldehyde-3-phosphate dehydrogenase (Homo sapiens) (UniProt P04406)
The experiment in a line: CLD_GAPDH_6hr: CellzDirect (CLD) Gene Expression Assay for Baseline Control (Glyceraldehyde 3-phosphate dehydrogenase) at 6 hours (AID 2283681).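 Also: active means increased signal relative to DMSO vehicle.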 The essentials: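 Primary human hepatocytes from two donor preparations, dosed at multiple concentrations with 0.2% DMSO vehicle; GAPDH mRNA measured 6 h after dosing by chemiluminescent quantitative nuclease protection assay (qNPA) on denatured lysates. Serves as background control; cytotoxicity annotated by morphology.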

Read-out in test [6]: xenobiotic metabolism (CYP1A2), CYP1A2 (gene 1544)
The experiment in a line: CLD_CYP1A2_24hr: CellzDirect (CLD) Gene Expression Assay for xenobiotic metabolism (CYP1A2) at 24 hours (AID 2283683). Put shortly:
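Primary human hepatocytes from two donor preparations dosed daily with multiple concentrations of chemical, 0.2% DMSO vehicle. CYP1A2 mRNA at 24 h quantified by qNPA chemiluminescence; gain of signal analyzed relative to DMSO. Cytotoxicity flagged by phase-contrast morphology.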

Read-out in test [7]: ABC Transporter (ABCB1), ABCB1 (gene 5243)
Nature of the test: CLD_ABCB1_24hr: CellzDirect (CLD) Gene Expression Assay for ABC Transporter (ABCB1) at 24 hours (AID 2283684). The essentials:
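Primary human hepatocytes, two donor preparations, dosed daily with fresh solutions; vehicle 0.2% DMSO; harvested at 24 h. ABCB1 mRNA measured by quantitative nuclease protection assay (chemiluminescence); morphology-based cytotoxicity annotated.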

Read-out in test [8]: Cytochrome P450 2C19 (Homo sapiens) (UniProt P33261)
The experiment in a line: CLD_CYP2C19_24hr: CellzDirect (CLD) Gene Expression Assay for xenobiotic metabolism (CYP2C19) at 24 hours (AID 2283687).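 Also: activity means mRNA induction above DMSO vehicle baseline.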 The essentials: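 Primary human hepatocytes (two donor preparations) dosed daily with fresh test chemical in 0.2% DMSO vehicle; CYP2C19 mRNA induction measured at 24 h by quantitative nuclease protection assay with chemiluminescence, fitted for gain of signal versus DMSO.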

Read-out in test [9]: Cytochrome P450 2C9 (Homo sapiens) (UniProt P11712)
Nature of the test: CLD_CYP2C9_24hr: CellzDirect (CLD) Gene Expression Assay for xenobiotic metabolism (CYP2C9) at 24 hours (AID 2283688). The essentials:
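Primary human hepatocytes from two donor preparations, dosed daily for two days at multiple concentrations; vehicle 0.2% DMSO. CYP2C9 mRNA induction at 24 h measured by qNPA chemiluminescence relative to DMSO; cytotoxicity annotated from morphology.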

Read-out in test [10]: Cytochrome P450 3A4 (Homo sapiens) (UniProt P08684)
Nature of the test: CLD_CYP3A4_24hr: CellzDirect (CLD) Gene Expression Assay for xenobiotic metabolism (CYP3A4) at 24 hours (AID 2283689). Put shortly:
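Primary human hepatocytes from two donors dosed daily with fresh compound for two days, 0.2% DMSO vehicle. CYP3A4 mRNA at 24 hr by qNPA chemiluminescence; gain-of-signal fit versus DMSO, cytotoxicity flagged by morphology.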

Read-out in test [11]: organic anion transporter (SLCO1B1), SLCO1B1 (gene 10599)
The experiment in a line: CLD_SLCO1B1_24hr: CellzDirect (CLD) Gene Expression Assay for organic anion transporter (SLCO1B1) at 24 hours (AID 2283690). The essentials: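 Primary human hepatocytes (two donor preparations) dosed daily for two days with chemicals at multiple concentrations, 0.2% DMSO vehicle. SLCO1B1 mRNA at 24 h measured by qNPA chemiluminescence; induction fitted relative to DMSO.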

Read-out in test [12]: alkyl and aryl transferase (GSTA2), GSTA2 (gene 2939)
The experiment in a line: CLD_GSTA2_24hr: CellzDirect (CLD) Gene Expression Assay for alkyl and aryl transferase (GSTA2) at 24 hours (AID 2283693). Put shortly:
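Primary human hepatocytes (two donor preparations) dosed daily for two days with chemicals at multiple concentrations (vehicle 0.2% DMSO); GSTA2 mRNA at 24 h measured by qNPA chemiluminescence, gain-of-signal versus DMSO.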

Read-out in test [13]: Cytochrome P450 2B6 (Homo sapiens) (UniProt P20813)
The experiment in a line: CLD_CYP2B6_48hr: CellzDirect (CLD) Gene Expression Assay for xenobiotic metabolism (CYP2B6) at 48 hours (AID 2283699).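 Also: actives raise transcript level above DMSO so potency reflects induction.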 The essentials: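 Primary human hepatocytes dosed daily for two days over multiple concentrations, 0.2% DMSO vehicle; CYP2B6 mRNA quantified at 48 h by qNPA chemiluminescence. Induction fitted as gain of signal versus DMSO; cytotoxicity annotated by morphology.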

Read-out in test [14]: Cytochrome P450 2B6 (Homo sapiens) (UniProt P20813)
Nature of the test: CLD_CYP2B6_24hr: CellzDirect (CLD) Gene Expression Assay for xenobiotic metabolism (CYP2B6) at 24 hours (AID 2283686). The essentials:
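Primary human hepatocytes dosed daily for two days with fresh solutions, harvested at 24 hours; mRNA induction quantified by qNPA chemiluminescence, gain of signal vs 0.2% DMSO vehicle. Cytotoxicity annotated from phase-contrast morphology.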

Read-out in test [15]: glucuronosyltransferase (UGT1A1), UGT1A1 (gene 54658)
Nature of the test: CLD_UGT1A1_24hr: CellzDirect (CLD) Gene Expression Assay for glucuronosyltransferase (UGT1A1) at 24 hours (AID 2283696). The essentials:
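Primary human hepatocytes from two donor preparations were dosed (0.2% DMSO vehicle) and harvested at 24 h; UGT1A1 mRNA induction was quantified by chemiluminescent qNPA, fitted as gain relative to DMSO.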

Read-out in test [16]: xenobiotic metabolism (CYP1A1), CYP1A1 (gene 1543)
The experiment in a line: CLD_CYP1A1_24hr: CellzDirect (CLD) Gene Expression Assay for xenobiotic metabolism (CYP1A1) at 24 hours (AID 2283673). The essentials: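 Primary human hepatocytes dosed daily with fresh solutions in 0.2% DMSO vehicle. mRNA measured at 24 h by quantitative nuclease protection assay with chemiluminescence; gain-of-signal fit versus DMSO, with morphology-based cytotoxicity flags.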

Read-out in test [17]: HMG-CoA synthase (HMGCS2), HMGCS2 (gene 3158)
Nature of the test: CLD_HMGCS2_6hr: CellzDirect (CLD) Gene Expression Assay for HMG-CoA synthase (HMGCS2) at 6 hours (AID 2283682).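 Also: actives raise HMGCS2 transcript above the 0.2% DMSO vehicle baseline.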 Put shortly: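 Primary human hepatocytes dosed daily with fresh chemical, 0.2% DMSO vehicle; HMGCS2 mRNA measured at 6 h by qNPA chemiluminescence. Gain of signal fitted against DMSO; cytotoxicity flagged from phase-contrast morphology.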

Read-out in test [18]: Cytochrome P450 2C19 (Homo sapiens) (UniProt P33261)
The experiment in a line: CLD_CYP2C19_6hr: CellzDirect (CLD) Gene Expression Assay for xenobiotic metabolism (CYP2C19) at 6 hours (AID 2283678). Put shortly: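 Primary human hepatocytes from two donor preparations were dosed daily, with 0.2% DMSO as vehicle, and harvested 6 h after dosing. CYP2C19 mRNA induction was measured by qNPA chemiluminescence and fitted as gain of signal against DMSO.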

Cytochrome P450 2C19 (Homo sapiens), sequence (P33261 whole entry, looked up): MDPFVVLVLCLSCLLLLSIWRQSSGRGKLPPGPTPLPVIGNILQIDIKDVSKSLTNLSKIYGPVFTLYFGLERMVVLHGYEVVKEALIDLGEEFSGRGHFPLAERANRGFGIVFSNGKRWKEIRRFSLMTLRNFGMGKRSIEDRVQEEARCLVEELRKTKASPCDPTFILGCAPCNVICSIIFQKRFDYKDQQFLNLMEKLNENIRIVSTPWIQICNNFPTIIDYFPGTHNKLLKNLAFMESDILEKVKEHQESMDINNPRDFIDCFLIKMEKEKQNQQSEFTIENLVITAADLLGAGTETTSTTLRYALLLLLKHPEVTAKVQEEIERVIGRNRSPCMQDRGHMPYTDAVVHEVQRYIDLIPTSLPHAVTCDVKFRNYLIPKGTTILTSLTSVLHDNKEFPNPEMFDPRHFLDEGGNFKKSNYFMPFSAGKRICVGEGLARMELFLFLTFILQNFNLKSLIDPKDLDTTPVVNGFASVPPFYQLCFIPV
Glyceraldehyde-3-phosphate dehydrogenase (Homo sapiens), sequence (P04406 whole entry, looked up): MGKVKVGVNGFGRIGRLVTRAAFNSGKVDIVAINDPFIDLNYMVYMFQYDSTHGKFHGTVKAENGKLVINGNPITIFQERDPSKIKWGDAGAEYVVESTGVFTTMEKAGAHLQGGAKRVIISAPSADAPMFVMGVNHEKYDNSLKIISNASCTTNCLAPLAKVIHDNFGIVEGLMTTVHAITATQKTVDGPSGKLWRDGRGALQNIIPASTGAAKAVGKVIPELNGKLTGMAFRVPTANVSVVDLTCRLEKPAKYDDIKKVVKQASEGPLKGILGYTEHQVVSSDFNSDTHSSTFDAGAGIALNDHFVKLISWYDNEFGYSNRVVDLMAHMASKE
Cytochrome P450 3A4 (Homo sapiens), sequence (P08684 whole entry, looked up): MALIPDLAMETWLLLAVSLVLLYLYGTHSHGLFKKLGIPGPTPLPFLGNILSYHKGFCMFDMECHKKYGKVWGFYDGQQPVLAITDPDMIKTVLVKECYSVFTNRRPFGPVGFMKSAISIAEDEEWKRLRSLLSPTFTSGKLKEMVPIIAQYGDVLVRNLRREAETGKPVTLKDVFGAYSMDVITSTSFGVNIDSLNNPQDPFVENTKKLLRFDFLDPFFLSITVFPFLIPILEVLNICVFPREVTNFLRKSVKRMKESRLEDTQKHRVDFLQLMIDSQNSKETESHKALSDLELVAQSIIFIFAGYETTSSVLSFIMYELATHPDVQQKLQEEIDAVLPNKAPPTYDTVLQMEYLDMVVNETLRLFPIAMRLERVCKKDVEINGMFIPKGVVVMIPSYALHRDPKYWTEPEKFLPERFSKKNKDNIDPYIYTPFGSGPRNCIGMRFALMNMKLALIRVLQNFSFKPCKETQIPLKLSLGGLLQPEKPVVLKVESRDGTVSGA

Consider `CNC(=O)ON=CC(C)(C)SC`, for which the outcome in test [1], in [2], in test [4], in test [5], in [6] and in test [7] was inactive. Also, the call in test [8], in test [9], in [10], in [11], in test [12] and in test [13] was inactive. The AC50 in test [3] was 65.3 µM (active).
As to `CO/C=C(/C(=O)OC)c1ccccc1Oc1cc(Oc2ccccc2C#N)ncn1`, the call in [1], in test [5], in test [7], in [8], in test [9] and in test [12] was inactive. Besides, the result in test [15] was inactive. The AC50 was 1 µM (active) in test [2]; 1.46 µM (active) and 4.82 µM (active) and 4.07 µM (active) in test [3]; 7.02 µM (active) in test [14]; 2.46 µM (active) in [13].
Turning to `CCCCC(CC)COC(=O)c1ccccc1C(=O)OCC(CC)CCCC` (centres undefined), the compound was called inactive in [1], in test [16], in test [3], in test [5], in [17] and in test [6]. For the same compound, the compound was classed as inactive in test [7], in [8], in test [9], in test [12] and in [13]. Also, in test [2], the AC50 was 4.09 µM (active).
For the compound `COC(=O)N(OC)c1ccccc1COc1ccn(-c2ccc(Cl)cc2)n1`, the AC50 in test [16] is 1.9 µM (active); in [3], 0.192 µM (active); in [6], 0.545 µM (active); in test [10], 3.73 µM (active). Besides, the result in test [18], in test [4], in [5], in test [17], in [7] and in [8] was inactive. For the same compound, the compound was called inactive in [9], in test [11], in [12] and in [13].
As for `N#Cc1cc(Br)c(O)c(Br)c1`, the compound was classed as inactive in [1], in [2], in test [5], in test [17], in test [7] and in test [11]. The call in test [12] was inactive. Besides, the AC50 in [16] is 20 µM (active); in test [3], 15.3 µM (active); in test [6] it was 33.4 µM (active).
On to `CCCC1COC(Cn2cncn2)(c2ccc(Cl)cc2Cl)O1` (centres undefined), for which the compound was classed as inactive in test [1], in test [4], in test [17] and in test [7]. Moreover, the AC50 was 6.46 µM (active) in test [16]; 0.759 µM (active) in test [2]; 26.5 µM (active) in test [3]; 2.13 µM (active) in test [6]; 1.59 µM (active) in test [10]; 1.89 µM (active) in [13].
With `COc1ccc(C(c2ccc(OC)cc2)C(Cl)(Cl)Cl)cc1`, the result in [1], in test [16], in test [9], in test [11] and in test [12] was inactive. The AC50 in test [2] is 7.31 µM (active); in test [3] it was 1.14 µM (active); in test [6], 20 µM (active); in [13], 6.44 µM (active).

For orientation: AC50 means the midpoint of the concentration-response curve, whichever way the signal moves.
